# Reference: article PMC7862700, “An all-to-all approach to the identification of sequence-specific readers for epigenetic DNA modifications on cytosine”
# Columns and labels:
# Test in all cases: DAPPL (digital affinity profiling via proximity ligation, sequencing); 10 mM Tris-HCl pH 7.5, 50 mM NaCl, 1 mM DTT, 4% glycerol, room temperature, 30 min; GST-TFs on glutathione beads, 16-mer random dsDNA library, 0.1% formaldehyde crosslink after washing; high values mean tight binding
# Conditions in all cases: protein: recombinant; tags: N-terminal GST; dsDNA, one strand shown
# [1] = molecular target: T1, FLI1 (Homo sapiens, UniProt Q01543 1-452)
# T1 sequence: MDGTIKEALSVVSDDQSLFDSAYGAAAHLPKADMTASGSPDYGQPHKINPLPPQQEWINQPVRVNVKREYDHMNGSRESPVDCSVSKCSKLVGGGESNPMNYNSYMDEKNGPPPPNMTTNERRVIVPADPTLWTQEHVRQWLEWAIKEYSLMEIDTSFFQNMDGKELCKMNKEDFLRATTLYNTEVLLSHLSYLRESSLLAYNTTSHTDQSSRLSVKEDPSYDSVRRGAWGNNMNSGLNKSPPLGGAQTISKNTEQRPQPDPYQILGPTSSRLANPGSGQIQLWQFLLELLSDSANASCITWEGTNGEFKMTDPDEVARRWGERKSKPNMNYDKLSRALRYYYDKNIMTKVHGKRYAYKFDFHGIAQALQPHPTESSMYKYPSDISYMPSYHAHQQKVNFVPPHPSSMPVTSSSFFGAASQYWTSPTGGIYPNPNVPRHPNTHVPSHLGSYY
# How it was run: (§1)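 Human transcription factors were made in yeast as GST fusions, captured on glutathione beads and barcoded with DNA. With a tag-only sample included, the pool was incubated with 200 nmole of a random double-stranded 16-mer DNA library in Tris/NaCl/DTT/glycerol buffer at room temperature for 30 min, then crosslinked with 0.1% formaldehyde after washing, ligated by proximity, amplified and sequenced. For binding signal, each hexamer's read frequency for a factor is divided by its frequency for the tag-only sample.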
# [2] = molecular target: T2, ELK1 (Homo sapiens, UniProt P19419 1-428)
# T2 sequence: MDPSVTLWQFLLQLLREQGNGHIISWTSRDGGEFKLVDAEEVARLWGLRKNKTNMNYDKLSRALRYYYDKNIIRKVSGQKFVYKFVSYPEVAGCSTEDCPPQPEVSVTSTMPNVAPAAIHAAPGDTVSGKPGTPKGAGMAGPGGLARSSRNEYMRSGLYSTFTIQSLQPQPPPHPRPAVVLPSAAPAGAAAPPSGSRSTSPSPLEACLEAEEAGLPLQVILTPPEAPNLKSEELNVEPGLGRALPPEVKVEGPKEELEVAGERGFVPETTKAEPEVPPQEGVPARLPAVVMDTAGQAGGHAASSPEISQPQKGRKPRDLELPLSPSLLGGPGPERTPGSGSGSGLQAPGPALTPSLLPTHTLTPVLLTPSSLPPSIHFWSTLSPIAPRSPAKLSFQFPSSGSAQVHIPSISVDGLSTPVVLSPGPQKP
# How it was run: as §1
# [3] = molecular target: T3, GABPA (Homo sapiens, UniProt Q06546 1-454)
# T3 sequence: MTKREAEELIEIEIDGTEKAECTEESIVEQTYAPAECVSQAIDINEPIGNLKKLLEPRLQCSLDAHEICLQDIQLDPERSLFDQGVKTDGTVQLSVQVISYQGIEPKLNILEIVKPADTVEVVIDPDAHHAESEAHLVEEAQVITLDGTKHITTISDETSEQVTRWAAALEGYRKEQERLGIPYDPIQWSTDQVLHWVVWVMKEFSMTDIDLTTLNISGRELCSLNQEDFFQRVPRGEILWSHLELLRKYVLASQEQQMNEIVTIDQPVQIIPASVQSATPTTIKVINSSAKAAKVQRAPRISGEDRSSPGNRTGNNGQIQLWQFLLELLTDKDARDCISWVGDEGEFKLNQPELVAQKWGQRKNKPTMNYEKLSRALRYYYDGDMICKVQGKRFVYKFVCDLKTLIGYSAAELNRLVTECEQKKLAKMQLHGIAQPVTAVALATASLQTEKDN
# How it was run: as §1
# [4] = molecular target: T4, ERG (Homo sapiens, UniProt P11308 1-479)
# T4 sequence: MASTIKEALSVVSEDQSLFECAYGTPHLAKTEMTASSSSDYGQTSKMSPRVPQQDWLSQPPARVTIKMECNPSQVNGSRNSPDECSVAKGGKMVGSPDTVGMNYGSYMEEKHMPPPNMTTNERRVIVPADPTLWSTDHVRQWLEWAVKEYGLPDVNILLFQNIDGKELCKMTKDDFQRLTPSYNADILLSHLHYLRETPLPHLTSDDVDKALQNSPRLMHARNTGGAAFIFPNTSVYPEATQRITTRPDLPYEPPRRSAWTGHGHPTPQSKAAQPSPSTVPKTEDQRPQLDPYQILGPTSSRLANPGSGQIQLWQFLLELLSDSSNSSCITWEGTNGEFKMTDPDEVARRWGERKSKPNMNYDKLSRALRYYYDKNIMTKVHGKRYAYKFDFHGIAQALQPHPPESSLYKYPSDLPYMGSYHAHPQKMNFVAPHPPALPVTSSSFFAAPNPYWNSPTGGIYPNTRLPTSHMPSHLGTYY
# How it was run: as §1
# [5] = molecular target: ELF1 (Homo sapiens, UniProt P32519 1-619)
# How it was run: as §1
# [6] = molecular target: T5, EHF (Homo sapiens, UniProt Q9NZC4 1-300)
# T5 sequence: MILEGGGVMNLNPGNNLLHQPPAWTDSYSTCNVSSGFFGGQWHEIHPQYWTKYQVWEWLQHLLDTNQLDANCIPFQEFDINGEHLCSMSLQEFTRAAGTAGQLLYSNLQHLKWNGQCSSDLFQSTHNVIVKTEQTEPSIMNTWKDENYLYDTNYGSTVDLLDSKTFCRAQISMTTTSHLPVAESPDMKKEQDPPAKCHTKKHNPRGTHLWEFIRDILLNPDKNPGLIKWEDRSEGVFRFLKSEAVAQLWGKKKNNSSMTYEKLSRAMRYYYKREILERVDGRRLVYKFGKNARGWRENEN
# How it was run: as §1
# [7] = molecular target: SPI1 (Homo sapiens, UniProt P17947 1-270)
# How it was run: as §1
# [8] = molecular target: SPIB (Homo sapiens, UniProt Q01892 1-262)
# How it was run: as §1
# [9] = molecular target: T6, ELK3 (Homo sapiens, UniProt P41970 1-407)
# T6 sequence: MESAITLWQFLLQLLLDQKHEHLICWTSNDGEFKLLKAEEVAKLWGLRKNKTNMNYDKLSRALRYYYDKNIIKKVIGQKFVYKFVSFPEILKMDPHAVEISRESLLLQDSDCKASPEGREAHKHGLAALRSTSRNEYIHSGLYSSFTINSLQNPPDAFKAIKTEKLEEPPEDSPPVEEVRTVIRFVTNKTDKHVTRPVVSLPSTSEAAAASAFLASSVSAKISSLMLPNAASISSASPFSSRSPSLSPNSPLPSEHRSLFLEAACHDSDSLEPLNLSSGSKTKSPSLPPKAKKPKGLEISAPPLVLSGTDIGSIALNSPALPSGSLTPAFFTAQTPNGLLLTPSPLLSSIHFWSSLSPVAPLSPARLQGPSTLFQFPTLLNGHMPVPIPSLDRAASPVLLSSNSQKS
# How it was run: as §1
# ELF1, sequence (P32519 whole entry): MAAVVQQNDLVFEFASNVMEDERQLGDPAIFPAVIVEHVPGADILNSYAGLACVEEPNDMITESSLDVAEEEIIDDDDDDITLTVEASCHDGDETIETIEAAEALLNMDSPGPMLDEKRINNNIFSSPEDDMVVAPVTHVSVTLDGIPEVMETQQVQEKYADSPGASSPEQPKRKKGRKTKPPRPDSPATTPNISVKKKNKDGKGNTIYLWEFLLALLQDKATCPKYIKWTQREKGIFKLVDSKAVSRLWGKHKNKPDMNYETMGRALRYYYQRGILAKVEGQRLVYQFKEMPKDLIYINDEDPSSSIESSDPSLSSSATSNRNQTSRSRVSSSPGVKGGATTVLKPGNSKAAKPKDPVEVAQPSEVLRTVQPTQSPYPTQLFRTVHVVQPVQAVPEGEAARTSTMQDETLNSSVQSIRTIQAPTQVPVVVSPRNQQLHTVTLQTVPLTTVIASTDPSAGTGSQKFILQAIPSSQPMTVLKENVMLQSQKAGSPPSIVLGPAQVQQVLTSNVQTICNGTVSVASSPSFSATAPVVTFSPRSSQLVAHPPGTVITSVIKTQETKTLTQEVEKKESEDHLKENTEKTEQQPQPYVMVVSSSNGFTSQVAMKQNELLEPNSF
# SPIB, sequence (Q01892 whole entry): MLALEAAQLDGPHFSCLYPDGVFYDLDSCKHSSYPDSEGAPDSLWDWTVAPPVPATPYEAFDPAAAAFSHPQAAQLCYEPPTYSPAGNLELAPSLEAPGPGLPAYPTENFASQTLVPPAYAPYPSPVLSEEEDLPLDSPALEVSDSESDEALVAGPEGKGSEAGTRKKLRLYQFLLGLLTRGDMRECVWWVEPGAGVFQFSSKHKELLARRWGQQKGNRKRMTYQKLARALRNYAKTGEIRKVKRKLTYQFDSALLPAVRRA
Sequence,binding signal [1],binding signal [2],binding signal [3],binding signal [4],binding signal [5],binding signal [6],binding signal [7],binding signal [8],binding signal [9]
AAGAAC,"1.13 fold enrichment (6-mer frequency, TF over GST control)","1.18 fold enrichment (6-mer frequency, TF over GST control)","1.15 fold enrichment (6-mer frequency, TF over GST control)","1.22 fold enrichment (6-mer frequency, TF over GST control)","1.17 fold enrichment (6-mer frequency, TF over GST control)","1.24 fold enrichment (6-mer frequency, TF over GST control)","1.14 fold enrichment (6-mer frequency, TF over GST control)","1.05 fold enrichment (6-mer frequency, TF over GST control)","1.24 fold enrichment (6-mer frequency, TF over GST control)"
CGCCTC,"1.47 fold enrichment (6-mer frequency, TF over GST control)","1.49 fold enrichment (6-mer frequency, TF over GST control)","1.41 fold enrichment (6-mer frequency, TF over GST control)","1.39 fold enrichment (6-mer frequency, TF over GST control)","1.49 fold enrichment (6-mer frequency, TF over GST control)","1.4 fold enrichment (6-mer frequency, TF over GST control)","1.27 fold enrichment (6-mer frequency, TF over GST control)","1.51 fold enrichment (6-mer frequency, TF over GST control)","1.46 fold enrichment (6-mer frequency, TF over GST control)"
ACATGT,"1.23 fold enrichment (6-mer frequency, TF over GST control)","1.14 fold enrichment (6-mer frequency, TF over GST control)","1.05 fold enrichment (6-mer frequency, TF over GST control)","1.11 fold enrichment (6-mer frequency, TF over GST control)","1.19 fold enrichment (6-mer frequency, TF over GST control)","1.09 fold enrichment (6-mer frequency, TF over GST control)","1.14 fold enrichment (6-mer frequency, TF over GST control)","1.15 fold enrichment (6-mer frequency, TF over GST control)","1.06 fold enrichment (6-mer frequency, TF over GST control)"
CTTGTC,"1.17 fold enrichment (6-mer frequency, TF over GST control)","1.33 fold enrichment (6-mer frequency, TF over GST control)","1.32 fold enrichment (6-mer frequency, TF over GST control)","1.19 fold enrichment (6-mer frequency, TF over GST control)","1.22 fold enrichment (6-mer frequency, TF over GST control)","1.19 fold enrichment (6-mer frequency, TF over GST control)","1.35 fold enrichment (6-mer frequency, TF over GST control)","1.23 fold enrichment (6-mer frequency, TF over GST control)","1.34 fold enrichment (6-mer frequency, TF over GST control)"
GTCTAA,"1.05 fold enrichment (6-mer frequency, TF over GST control)","1.03 fold enrichment (6-mer frequency, TF over GST control)","1.14 fold enrichment (6-mer frequency, TF over GST control)","1.09 fold enrichment (6-mer frequency, TF over GST control)","1.09 fold enrichment (6-mer frequency, TF over GST control)","1.02 fold enrichment (6-mer frequency, TF over GST control)","1.08 fold enrichment (6-mer frequency, TF over GST control)","1.09 fold enrichment (6-mer frequency, TF over GST control)","1.12 fold enrichment (6-mer frequency, TF over GST control)"
ACTGAC,"1.13 fold enrichment (6-mer frequency, TF over GST control)","1.14 fold enrichment (6-mer frequency, TF over GST control)","1.22 fold enrichment (6-mer frequency, TF over GST control)","1.17 fold enrichment (6-mer frequency, TF over GST control)","1.22 fold enrichment (6-mer frequency, TF over GST control)","1.16 fold enrichment (6-mer frequency, TF over GST control)","1.26 fold enrichment (6-mer frequency, TF over GST control)","1.21 fold enrichment (6-mer frequency, TF over GST control)","1.11 fold enrichment (6-mer frequency, TF over GST control)"
AGTGGC,"1.31 fold enrichment (6-mer frequency, TF over GST control)","1.19 fold enrichment (6-mer frequency, TF over GST control)","1.2 fold enrichment (6-mer frequency, TF over GST control)","1.28 fold enrichment (6-mer frequency, TF over GST control)","1.23 fold enrichment (6-mer frequency, TF over GST control)","1.4 fold enrichment (6-mer frequency, TF over GST control)","1.75 fold enrichment (6-mer frequency, TF over GST control)","1.3 fold enrichment (6-mer frequency, TF over GST control)","1.31 fold enrichment (6-mer frequency, TF over GST control)"
AGTACA,"1.13 fold enrichment (6-mer frequency, TF over GST control)","1.16 fold enrichment (6-mer frequency, TF over GST control)","1.12 fold enrichment (6-mer frequency, TF over GST control)","1.19 fold enrichment (6-mer frequency, TF over GST control)","1.08 fold enrichment (6-mer frequency, TF over GST control)","1.13 fold enrichment (6-mer frequency, TF over GST control)","1.17 fold enrichment (6-mer frequency, TF over GST control)","1.07 fold enrichment (6-mer frequency, TF over GST control)","1.31 fold enrichment (6-mer frequency, TF over GST control)"
